# These entries were drawn from the full list.
# aSyn 5UTR act: Activators via SNCA 5'UTR binding, MLPCN; activity score, % (tested at 7.5 µM), hits read low; alpha-synuclein 5'UTR reporter, activators screen; 300,000 compounds, 7.1% hits; in the data active = activity score below about -60%
# A number is an active result; – = inactive.
SMILES,aSyn 5UTR act
Clc1cccc(Nc2ncnc3c2cnn3-c2ccccc2)c1,-86.3
O=C(OCCOc1ccccc1)c1n[nH]c2ccccc12,-168
O=C(Nc1ccc(OCc2ccccc2Cl)cc1)c1cccnc1,–
CCCC(=O)n1nc(-c2ccc(Cl)cc2)nc1SC,-84
CC(=O)Nc1ncc(N=Nc2cccc(C(F)(F)F)c2)s1,-79
Oc1cccc(C(Nc2nccs2)c2ccc3cccnc3c2O)c1 (stereo not drawn),–
CCCCC(=O)Nc1ccc(NC(=O)c2ccco2)cn1,-75
COc1cccc(/C=N/Nc2ncnc3c2ncn3Cc2ccccc2)c1O,–
O=C(Nc1cccc(-c2ccc(N3CCOCC3)nn2)c1)c1ccc(Cl)cc1,-86
Cc1ccc(O)c(C(=O)c2cnn(-c3ccccc3)c2)c1,-68
CC(C)C(=O)Nc1ccc(NC(=O)c2cc3ccccc3o2)cc1,-90.3
O=C(COc1cccc2cccnc12)Nc1nccs1,-85
Cc1cc(C)c2nc(C)cc(N/N=C/c3ccc(O)cc3)c2c1,–
O=C(Nc1ccc(CN2CCOCC2)cc1)c1ccc(Cl)cc1,-207
Cc1cccc(N/C=C/C(=O)c2ccc(Cl)cc2)c1,-157
Cc1ccc(O)c(-c2cc(-c3ccc(F)cc3)no2)c1,-108.7
CCNC(=O)NC(=O)COc1ccccc1C#N,-89
c1ccc(N2CCN(c3ccccc3)C2c2cccs2)cc1,-108.3
Clc1ccccc1OCc1nnc(-c2ccccc2)o1,-109.4
CN1CCN(/N=C/c2ccc(OCc3ccccc3)cc2)CC1,-73
O=[N+]([O-])c1ccc(N=Nc2ncc[nH]2)cc1,-96
CCOc1ccc2[nH]c3c(NCCCOC)ncnc3c2c1,-96
Fc1ccc(OCc2nnc(-c3ccccc3Br)o2)c(Cl)c1,-151.4
O=C(COc1ccc(Cl)cc1Cl)NC(=O)N1CCCCC1,-120.6
O=C(Nc1ccc2nc(-c3ccco3)c(-c3ccco3)nc2c1)NC1CC1,-64.9
SMILES,aSyn 5UTR act
COc1ccc(/C=C/C(=O)Nc2nonc2NC(C)=O)cc1,-155
CC(=O)c1c(C)oc2c1C(=O)c1ccccc1C2=O,-62
CC(C)CC[n+]1ccccc1/C=C/c1ccc(N(C)C)cc1,–
COC(=O)c1sccc1NC(=O)c1csc(C)c1,-80
Oc1[nH]c2ccccc2c1N=Nc1ccccc1F,-356.9
COc1cc(C2C(C#N)=C(N)Oc3cc4c(cc32)OCO4)cc(OC)c1OC (stereo not drawn),–
C/C(=N\Nc1nc(-c2ccccc2O)nc2ccccc12)c1ccccc1,-90.9
CN(C)c1ccc(/C=C/c2cccc[n+]2[O-])cc1,-101
CCn1c(C)nc2c(C)[n+](CC(=O)c3ccc(Br)cc3)ccc21,-106
C[C@@H]1[C@@H](Sc2ccccc2)CC(=O)O[C@@H]1c1ccc(-c2ccccc2)cc1,-182
CC(C)c1nc2oc3c(NCc4ccccn4)ncnc3c2c2c1COC(C)(C)C2,–
CC(=O)N1CC(=O)N=C1SCC(=O)Nc1nc(C)c(-c2ccccc2)s1,-79
Cc1ccc(NC(=O)Nc2cc(C)on2)cc1,-143
Cc1cc2c3c(ccc(C)c3n1)N=CN2c1ccccc1,–
COc1ccccc1C(=O)CC(=O)c1ccccc1,-113.8
Cc1ccc(NC(=O)C2=NNC(=O)CC2)cc1F,-74.9
C/C(=N\NC(=O)C1CC1)c1ccc(NC(=O)c2ccc(Br)o2)cc1,-110
CCS(=O)(=O)N1Cc2ccccc2CC1C(=O)Nc1nc2ccccc2[nH]1 (stereo not drawn),-101
Cc1c(C(=O)Nc2cccnc2Cl)oc2ccccc12,-181
Cc1nonc1OCCCNc1ccc([N+](=O)[O-])cc1Cl,-84
N#CC(C#N)=Cc1ccc(NC(=O)c2ccc(Br)cc2)cc1,-152.6
Cc1ccc(NC(=O)C2C3/C=C\CCCCC32)cc1 (stereo not drawn),-82.6
COc1ccc(/C(C#N)=C/c2ccccn2)cc1,-172
NC(N)=Nc1nc(C2COc3ccccc3O2)cs1 (stereo not drawn),-64
Cc1nc(N)sc1N=Nc1ccc(Br)cc1,-253.9
SMILES,aSyn 5UTR act
c1ccc(-n2nnc(-c3cccnc3)n2)cc1,-162
Cc1noc(C)c1-c1nnc(-c2ccc(OC(F)(F)F)cc2)o1,-69
COc1ccccc1CC(=O)Nc1nc(-c2ccc(F)c(F)c2)cs1,-83
CC(C)(O)C(=O)N=Nc1c(O)[nH]c2ccccc12,-96.4
Cc1cccc2c(C(=O)N3CCN(c4ccccc4)CC3)cc(-c3ccncc3)nc12,–
Cc1ccc(Nc2n[nH]c(C)c2[N+](=O)[O-])cc1C,-164
Cc1ccc(OCC(=O)Nc2ccc(-c3nc4ncccc4o3)cc2)c(C)c1,-102
O=C(CC(=O)c1ccccc1)Nc1ccccc1C(F)(F)F,-63
Cn1c(-c2ccc(C=O)s2)nc2ccccc21,-123
Nc1ccc2nc(NC(=O)C3CCCCC3)sc2c1,-124.3
S=C(NCc1ccccn1)Nc1ccc(Br)cc1Cl,-143.2
